According to PubChem BioAssay (EPA / NIEHS):
Values joined by “and” are separate entries in the source; they are usually repeats but may differ in a detail not shown here. Equal values may be shown once. Results filed as inconclusive are left out. Active and inactive are the calls of the source. The calls were made as follows: active = hit-call score of the fitted dose curve at least 0.9, where 1 is the maximum; inconclusive = response in the unintended direction; inactive = score below 0.9.

What follows are compounds tested against human Tyrosine Protein Kinase Receptor Tie-2 (Tie2), TEK (gene 7010) (UniProt Q02763) (assay: NVS_ENZ_hTie2: NovaScreen (NVS) Enzymatic Assay for human Tyrosine Protein Kinase Receptor Tie-2 (Tie2) (AID 2283225)).
Chain of human Tyrosine Protein Kinase Receptor Tie-2 (Tie2), TEK (gene 7010) (Q02763 whole entry, looked up): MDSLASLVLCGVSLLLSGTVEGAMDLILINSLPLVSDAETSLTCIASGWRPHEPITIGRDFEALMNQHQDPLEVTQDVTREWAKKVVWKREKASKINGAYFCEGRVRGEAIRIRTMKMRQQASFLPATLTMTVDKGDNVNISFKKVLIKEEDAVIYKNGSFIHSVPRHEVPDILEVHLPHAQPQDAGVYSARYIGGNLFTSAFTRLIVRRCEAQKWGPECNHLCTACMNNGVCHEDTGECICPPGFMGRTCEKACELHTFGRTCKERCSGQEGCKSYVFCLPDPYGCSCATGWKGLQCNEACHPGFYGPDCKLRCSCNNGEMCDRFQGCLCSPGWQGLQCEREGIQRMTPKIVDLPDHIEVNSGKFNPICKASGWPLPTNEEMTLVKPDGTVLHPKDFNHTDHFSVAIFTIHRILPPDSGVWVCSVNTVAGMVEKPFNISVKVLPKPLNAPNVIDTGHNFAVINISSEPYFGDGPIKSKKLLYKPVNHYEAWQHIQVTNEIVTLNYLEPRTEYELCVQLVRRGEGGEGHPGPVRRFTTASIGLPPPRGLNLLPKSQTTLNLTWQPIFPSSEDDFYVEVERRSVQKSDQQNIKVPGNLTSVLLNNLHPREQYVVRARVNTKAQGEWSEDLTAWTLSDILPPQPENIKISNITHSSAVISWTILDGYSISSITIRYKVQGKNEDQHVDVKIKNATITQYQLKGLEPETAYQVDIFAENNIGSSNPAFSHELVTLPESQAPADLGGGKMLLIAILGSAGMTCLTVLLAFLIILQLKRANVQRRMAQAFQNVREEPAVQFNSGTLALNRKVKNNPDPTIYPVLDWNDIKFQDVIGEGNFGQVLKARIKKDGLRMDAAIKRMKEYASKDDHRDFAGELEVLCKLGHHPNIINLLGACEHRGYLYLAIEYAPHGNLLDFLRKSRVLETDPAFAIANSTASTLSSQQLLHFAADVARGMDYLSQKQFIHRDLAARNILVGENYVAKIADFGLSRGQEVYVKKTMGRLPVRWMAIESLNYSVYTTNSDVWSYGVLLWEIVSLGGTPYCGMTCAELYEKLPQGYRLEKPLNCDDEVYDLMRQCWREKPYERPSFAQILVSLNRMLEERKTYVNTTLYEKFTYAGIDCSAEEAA
Method: NVS_ENZ_hTie2 is a biochemical, single-readout assay that uses extracted gene-proteins in a cell-free assay. Measurements were taken 1 hour after chemical dosing in a 384-well plate.NVS_ENZ_hTie2 is one of one assay component(s) measured or calculated from the NVS_ENZ_hTie2 assay. It is designed to make measurements of enzyme activity, a form of enzyme reporter, as detected with fluorescence intensity signals by Fluorescence and electrophoretic mobility shift technology.Data from the assay component NVS_ENZ_hTie2 was analyzed into 1 assay endpoint. This assay endpoint, NVS_ENZ_hTie2, was analyzed in the positive analysis fitting direction relative to DMSO as the negative control and baseline of activity. Using a type of enzyme reporter, loss-of-signal activity can be used to understand changes in the enzymatic activity as they relate to the gene TEK. Furthermore, this assay endpoint can be referred to as a primary readout, because this assay has produced multiple assay endpoints where this one serves a enzymatic activity function. To generalize the intended target to other relatable targets, this assay endpoint is annotated to the kinase intended target family, where the subfamily is receptor tyrosine kinase.
Binding assays used specific radioligands (tritiated, iodinated) with non-radioactive competitive displacement ligands in agonist or antagonist protocols (as indicated) and various reference compounds and inhibitors to titrate specific binding to receptors and transporters. Most enzyme assays (CYPs, kinases, phosphatases, proteases, HDACs) used recombinant protein and specific substrates (fluorescence mostly, some colorimetric and radioactive) and inhibitors, followed by a biochemical separation of substrate and product. All assays for the biochemical HTS were initially run in duplicate at a single concentration (10 uM for CYP450 assays and 25 uM for all others). Assay-chemical combinations meeting a pre-defined threshold (e.g., 30% inhibition and other criteria defined below) were then run in singleton concentration-response format with maximum concentration of 20 uM for CYPs and 50 uM for all others. Each assay was run with positive and negative controls, and concurrent controls on every plate. The follow-up (secondary) screen tested active chemical-pairs in concentration series, as well as a few additional assays not tested in the primary screen, some selected negative inactives, and several cases re-run in the concentration series for confirmatory purposes.
In the case of CNC(=O)CSP(=S)(OC)OC, the outcome is reported as “inactive”.
With Cc1cc(C)nc(NC(=O)NS(=O)(=O)c2ccccc2C(=O)OC2COC2)n1 the outcome was “inactive”.
O=C(O)C(F)(F)C(F)(F)C(F)(F)C(F)(F)C(F)(F)C(F)(F)C(F)(F)F was tested, and the AC50 was 13.7 µM (active).
With O=C(NC(=O)c1c(F)cccc1F)Nc1ccc(OC(F)(F)C(F)OC(F)(F)F)c(Cl)c1 (stereo not given) the outcome was “inactive”.
OCCOc1ccccc1 was tested, and the outcome was “inactive”.
O=S(=O)(O)C(F)(F)C(F)(F)C(F)(F)C(F)(F)C(F)(F)C(F)(F)C(F)(F)C(F)(F)F was tested, and the AC50 was 8.09 µM (active) and 6.38 µM (active) and 5.3 µM (active).
Oc1cc(Cl)ccc1Oc1ccc(Cl)cc1Cl was tested, and the outcome was “inactive”.
For CC(C)(C)C(O)C(Oc1ccc(Cl)cc1)n1cncn1 (stereo not given), the outcome was “inactive”.
CC(C)OC(=O)Nc1cccc(Cl)c1 was tested, and the outcome was “inactive”.
With CC[C@H](C)[C@H]1O[C@]2(C=C[C@@H]1C)C[C@@H]1C[C@@H](C/C=C(\C)[C@@H](O[C@H]3C[C@H](OC)[C@@H](O[C@H]4C[C@H](OC)[C@@H](O)[C@H](C)O4)[C@H](C)O3)[C@@H](C)/C=C/C=C3\CO[C@@H]4[C@H](O)C(C)=C[C@@H](C(=O)O1)[C@]34O)O2 (tested in a mixture with another compound) the AC50 was 36.1 µM (active).
